# Screens as filed in PubChem BioAssay.
# aSyn yeast inh: qHTS of alpha-syn Inhibitors; AID 652106, 2013; actives 0.14% (n = 370,000); Potency, µM (series often up to 46.1 µM), usual class: activators; Yeast expressing alpha-synuclein, growth rescue, BacTiter-Glo, 24 h; further: nearly all actives have a fitted effect of over 65% in size
#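 Rescue of yeast growth: cells expressing toxic alpha-synuclein, induced in galactose at OD600 0.02, incubated with compound 24 h at 30 C. ATP luminescence quantified growth; inhibitors of toxicity appear as activators.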
# Mito fusion act: qHTS Assay for Small Molecule Inhibitors of Mitochondrial Division or Activators of Mitochondrial Fusion. S. cerevisiae fusion-defective mutant growth rescue, CellTiterGlo 48 h. Potency, µM (top dose mostly 46.1 µM), actives largely listed as activators. AID 485298, 2010. actives 0.23% (n = 320,000); further: nearly all actives have a fitted effect of over 45% in size
#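 Compounds are tested for their ability to restore growth of mitochondrial fusion-defective yeast strains at non-permissive 37C in YPEG medium over 48 hours. Viability is quantified by luciferase luminescence.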
# TDP43 rescue: qHTS of TDP-43 Inhibitors | TDP-43 expressing yeast growth rescue, BacTiter-Glo, 24 h | Potency, µM (highest dose often 46.1 µM), most hits filed as activators | actives 1.8% (n = 410,000); further: nearly all actives have a fitted effect of over 50% in size
#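 Galactose-induced TDP-43 yeast, OD600=0.02, compound pinned; 24 hr, 30 deg C; BacTiter-Glo luminescence for growth. Inhibitors of TDP-43 toxicity read as activators.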
# FUS suppressor: qHTS for Suppressors of FUS Proteinopathy: Primary screen using FUS-linked yeast assay. S. cerevisiae FUS-expressing, growth rescue, OD600, 24 h. AID 1347120, 2019. actives 0.24% (n = 390,000). Potency, µM (titrated, usually from 76.6 µM), hits mostly activators; further: nearly all actives have a fitted effect of over 55% in size
#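 Steps: raffinose overnight preculture; dilution to OD 0.005 in 2% galactose minimal medium; compound addition (concentration series); 24hr at 30C, 99% humidity; absorbance read at 600 nm.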
# Abeta yeast res: qHTS for compounds that reverse cellular toxicity of Amyloid beta (A-beta) peptide in yeast: Primary Screen; AID 1347071, 2019; yeast expressing A-beta42, growth rescue, OD600, 48 h; response scale: 0% DMSO, 100% iron-clioquinol control; actives 0.063% (n = 410,000); Potency, µM (doses to about 46.1 µM), usual class: activators; further: nearly all actives have a fitted effect of over 55% in size
#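 Yeast growth medium received pinned compounds, then yeast cells expressing toxic A-beta were added; plates incubated at 30 C for 48 hr. Growth read as absorbance at 600 nm, normalized to DMSO and equimolar FeCl3 plus clioquinol controls.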
# Numbers stand for hits; i = inactive; ? = inconclusive; nt = no result shown; ! = not active in a repeat; [ ] = remark or other dose. Only some compounds are listed: those with a hit (about 2.2% of all), similar ones and a draw of the others. The call rests on the fitted dose curve; in most records, active means well fitted curve in the direction sought with a large enough effect; inconclusive means small, poorly fitted or top-dose-only effect, or another doubt; inactive means no such curve, though single readings can be large; an effect the other way counts as inactive or inconclusive.
SMILES,aSyn yeast inh,Mito fusion act,TDP43 rescue,FUS suppressor,Abeta yeast res
COC(=O)Cn1ccc2cc(S(=O)(=O)N3CCCCC3)ccc21,i,i,i,i,i
CCOC(=O)c1ccccc1NC1c2ccccc2C(=O)N1C1CCN(C(=O)OCC)CC1 (stereo not given),i,35µM,i,i,i
Cn1c(C(=O)Nc2ccccc2)cc2sccc21,i,i,13µM,i,i
COc1cccc(/C=C/c2ccc3cccc(O)c3n2)c1,18µM,i,?,i,?
CCOc1cccc(NC(=O)C2CC(=O)N(C)C(=Nc3ccc(F)cc3)S2)c1 (stereo not given),nt,i,25.1µM,i,15.8µM
CCCCN1CCS(=O)(=O)N(Cc2cn(Cc3ccccc3Br)nn2)C(C(=O)OC)C1 (stereo not given),nt,nt,nt,i,nt
COC(=O)Cn1ccc2cc(S(=O)(=O)N3CCCCCC3)ccc21,i,i,15.8µM!,i,i
c1nc(N2CCC3(CC2)OCCO3)c2c3c(sc2n1)CCCC3,i,i,22µM,i,i
Cc1c(C(C)(C)O)[nH]c2ccc(C(F)(F)F)cc12,i,i,35µM,i,18µM
Nc1c(S(=O)(=O)c2ccccc2)c2nc3ccccc3nc2n1Cc1ccco1,i,i,i,i,i
Cc1ccc(C)c(NC(=O)c2ccc3nc(CCc4ccccc4)oc3c2)c1,nt,nt,i,i,i
O=C(N/N=C\c1c(O)ccc2ccccc12)c1cncc(Br)c1,20µM,i,i,i,?
CC1(C(=O)NCc2cccc(C(F)(F)F)c2)CCN1Cc1ccc(-c2ccccc2)o1 (stereo not given),20µM,nt,i,i,i
Cc1cc(C)cc(-n2c(C)nc3cc(C(=O)NCc4ccc(F)cc4)ccc32)c1,nt,nt,nt,i,i
CC(=O)Nc1ccc(N=Nc2ccccc2)cc1,i,i,10µM,nt,i
CCOc1ccc(CCNC(=O)c2nc(-c3cccc(F)c3)n3c2CCCCC3)cc1OCC,nt,nt,18µM,?,i
S=C1NC2(CCCC2)N=C1c1ccccc1,i,i,i,i,nt
FC(F)(F)c1nc(-c2cccs2)ncc1-c1nnnn1-c1ccc(Cl)cc1,i,i,i,i,i
Clc1ccc([C@H]2OC[C@@]3(CNCCN4CCOCC4)CS[C@H](c4ccc(Cl)cc4)N23)cc1,nt,nt,nt,i,nt
CCc1cc(C(=O)c2ccccc2)c(N)s1,i,i,11.2µM,i,i
O=C(NC(=S)Nc1ccccc1Cl)C1CC1,i,i,10µM,i,i
CN1C(=O)/C(=N\OC(=O)c2ccccc2Cl)c2ccccc21,i,i,18µM,i,i
Cc1[nH]c2ccccc2c1C(=O)COC(=O)c1ccccc1SCC(=O)N1CCCC1,i,nt,nt,nt,nt
C=Cc1ccc(Cn2c(C)c(C(=O)NCc3ccc4c(c3)OCO4)sc2=O)cc1,i,nt,22µM,i,?
COc1ccc(-c2nc3ccc(NC(C)=O)cc3c(=O)n2Cc2ccccc2)cc1COc1ccc(NC(C)=O)cc1,i,nt,nt,nt,nt
SMILES,aSyn yeast inh,Mito fusion act,TDP43 rescue,FUS suppressor,Abeta yeast res
COc1ccc([C@H]2CC(=O)C=C(c3ccc(NC(C)=O)cc3)C2)cc1OC,i,i,i,i,i
C=CCn1c(SCC(=O)C(C)(C)C)nnc1-c1cccs1,i,i,i,i,i
Cc1ccc(CN=c2c([N+](=O)[O-])nn(-c3ccc(Cl)cc3)n2O)cc1,i,i,11.2µM,i,?
Cc1ccc(N(C)S(=O)(=O)c2nnc(NC(=O)CC(C)C)s2)cc1,nt,nt,i,i,i
CCC(Oc1ccc(F)cc1)C(=O)Nc1c(C(=O)c2ccc(C)cc2)oc2ccccc12 (stereo not given),nt,nt,i,i,i
c1ccc(CSC2=NNC(c3ccccn3)S2)cc1 (stereo not given),5.6µM,i,i,i,i
Cc1ccc(-c2csc3ncnc(N4CCN(S(=O)(=O)c5cccs5)CC4)c23)cc1,i,i,4.5µM,nt,i
CCOc1ccc(NC2SC(=O)N(Cc3ccccc3)C2=O)cc1 (stereo not given),nt,nt,12.6µM,i,?
Cc1ccc2nc(NC(=O)CSc3nccn3Cc3ccc(F)cc3)sc2c1,?,nt,22µM,i,?
